Results reported in PubChem BioAssay (NCI).
Compounds without any hit were thinned out: in the full panel of roughly 83,000, 20% have a hit.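 For each line, cells grew in 96-well plates with the test compound present at a single concentration for 48 hours.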 The source made the active and inactive calls. The calls were made as follows: active = growth percent below 10; inactive = the rest.

What was measured:
Assay in all cases: NCI-60 one-dose screen, 48 h (100 = growth as untreated, 0 = no growth, -100 = all killed)
Settings in all cases: 10 µM unless noted
DU-145 prostate = system: DU-145 prostate
K-562 leukemia = system: K-562 leukemia
MALME-3M melanoma = system: MALME-3M melanoma
MDA-MB-231 breast = system: MDA-MB-231 breast
RXF 393 renal = system: RXF 393 renal
SF-268 CNS = system: SF-268 CNS
SF-295 CNS = system: SF-295 CNS
SF-539 CNS = system: SF-539 CNS
UACC-257 melanoma = system: UACC-257 melanoma
M14 melanoma = system: M14 melanoma
HCT-15 colon = system: HCT-15 colon
HT29 colon = system: HT29 colon
SNB-75 CNS = system: SNB-75 CNS
SNB-19 CNS = system: SNB-19 CNS
U251 CNS = system: U251 CNS
PC-3 prostate = system: PC-3 prostate
SK-MEL-5 melanoma = system: SK-MEL-5 melanoma
UACC-62 melanoma = system: UACC-62 melanoma
LOX IMVI melanoma = system: LOX IMVI melanoma
SK-MEL-28 melanoma = system: SK-MEL-28 melanoma

Measured: growth

COc1ccc(Nc2ncc(C(N)=O)c(NCCCNC(=O)C3CCC3)n2)cc1
inactive: DU-145 prostate 77.3% | K-562 leukemia 39.5% | MALME-3M melanoma 95.2% | MDA-MB-231 breast 26.5% | RXF 393 renal 17% | SF-268 CNS 80.9% | SF-295 CNS 75.7% | SF-539 CNS 14.3% | UACC-257 melanoma 112% | M14 melanoma 67.7% | HCT-15 colon 82.1% | HT29 colon 70.7% | SNB-75 CNS 49.7% | SNB-19 CNS 75.5% | U251 CNS 56.3% | PC-3 prostate 62.8% | SK-MEL-5 melanoma 88.3% | UACC-62 melanoma 77.8% | LOX IMVI melanoma 73.1% | SK-MEL-28 melanoma 94.2%

O=C(Nc1ccc(F)cc1)Nc1ccccc1CNc1nc(Nc2ccc(OCCN3CCCC3)cc2)ncc1Cl
inactive: DU-145 prostate 47% | SF-268 CNS 56.5% | SF-295 CNS 82.3% | HCT-15 colon 38.8% | SNB-19 CNS 45.8% | U251 CNS 20.6% | PC-3 prostate 61.7% | SK-MEL-5 melanoma 44.9% | UACC-62 melanoma 95.2%
active: K-562 leukemia 2.99% | MALME-3M melanoma -29.3% | MDA-MB-231 breast -30.9% | RXF 393 renal -50% | SF-539 CNS -74.7% | UACC-257 melanoma 5.96% | M14 melanoma -39.2% | HT29 colon 6.13% | SNB-75 CNS -15.7% | LOX IMVI melanoma -57.6% | SK-MEL-28 melanoma -13.3%

CCc1ccc(CCC(=O)Nc2ncc(Cc3ccc(Cl)cc3)s2)o1
inactive: DU-145 prostate 14.4% | K-562 leukemia 10.9% | MALME-3M melanoma 46.4% | MDA-MB-231 breast 60.7% | SF-268 CNS 58.4% | SF-295 CNS 17% | UACC-257 melanoma 56.6% | HCT-15 colon 21.9% | SNB-19 CNS 50.6% | U251 CNS 22.8% | PC-3 prostate 29.3% | SK-MEL-5 melanoma 34.6% | UACC-62 melanoma 33.3% | LOX IMVI melanoma 47.6% | SK-MEL-28 melanoma 66.3%
active: RXF 393 renal -12.8% | SF-539 CNS 2.47% | M14 melanoma 8.78% | HT29 colon 8.1% | SNB-75 CNS -7.87%

N#Cc1nc(-c2ccc(F)cc2)oc1S(=O)(=O)N1CCN(c2ccc(F)cc2)CC1
inactive: DU-145 prostate 102% | K-562 leukemia 17.6% | MALME-3M melanoma 104% | MDA-MB-231 breast 92% | RXF 393 renal 95.3% | SF-268 CNS 106% | SF-295 CNS 106% | SF-539 CNS 101% | UACC-257 melanoma 97.9% | M14 melanoma 88.2% | HCT-15 colon 14% | HT29 colon 65.9% | SNB-75 CNS 87.6% | SNB-19 CNS 96.9% | U251 CNS 86.7% | PC-3 prostate 92% | SK-MEL-5 melanoma 93.1% | UACC-62 melanoma 90.6% | LOX IMVI melanoma 10.3% | SK-MEL-28 melanoma 104%

N/C(=N\c1nc2ccccc2s1)NC(=NC1CCCCC1)NC1CCCCC1
inactive: DU-145 prostate 14.3% | MDA-MB-231 breast 21.1% | SF-268 CNS 60% | SNB-75 CNS 23.1% | PC-3 prostate 24.2% | UACC-62 melanoma 52.8%
active: K-562 leukemia 3.16% | MALME-3M melanoma -70% | RXF 393 renal -46.9% | SF-295 CNS -34.9% | SF-539 CNS -44.7% | UACC-257 melanoma -52.6% | M14 melanoma -55.8% | HCT-15 colon 1.34% | HT29 colon 6.19% | SNB-19 CNS 4.28% | U251 CNS -56.2% | SK-MEL-5 melanoma -74.8% | LOX IMVI melanoma -100% | SK-MEL-28 melanoma -73.8%

COc1cc(C(=O)/C=C/c2ccc(N3CCN(C)CC3)cc2)cc(OC)c1OC
inactive: DU-145 prostate 104% | MALME-3M melanoma 86.3% | MDA-MB-231 breast 92% | RXF 393 renal 107% | SF-268 CNS 97.9% | SF-295 CNS 95.2% | SF-539 CNS 96.7% | UACC-257 melanoma 99.3% | M14 melanoma 94.8% | HCT-15 colon 92.5% | HT29 colon 94.7% | SNB-75 CNS 82.2% | SNB-19 CNS 95.3% | U251 CNS 99.5% | PC-3 prostate 99.3% | SK-MEL-5 melanoma 103% | UACC-62 melanoma 86.8% | LOX IMVI melanoma 90.4% | SK-MEL-28 melanoma 103%
active: K-562 leukemia 2.23%

Oc1c(I)cc(-c2nc3ccccc3s2)cc1CN(Cc1ccccn1)Cc1ccccn1
inactive: DU-145 prostate 28.1% | K-562 leukemia 13.1% | MALME-3M melanoma 11.5% | MDA-MB-231 breast 34.9% | RXF 393 renal 33.3% | SF-268 CNS 20.8% | SF-295 CNS 18.5% | HCT-15 colon 22% | HT29 colon 21.3% | SNB-75 CNS 40.1% | SNB-19 CNS 20.9% | PC-3 prostate 28.3% | UACC-62 melanoma 10.5% | SK-MEL-28 melanoma 37.5%
active: SF-539 CNS 4.13% | UACC-257 melanoma 0.435% | M14 melanoma -27.5% | U251 CNS 8.16% | SK-MEL-5 melanoma -78.3% | LOX IMVI melanoma 3.14%

CC(=O)c1cc(-c2ccccc2N)n(-c2ccc3c(c2)OCO3)c1C
active: DU-145 prostate 9.47% | K-562 leukemia 5.63% | SF-295 CNS -10% | SF-539 CNS -0.915% | HT29 colon 6.88% | SK-MEL-5 melanoma 2.46%
inactive: MALME-3M melanoma 48.7% | MDA-MB-231 breast 21.3% | RXF 393 renal 39.7% | SF-268 CNS 31.5% | UACC-257 melanoma 76.6% | M14 melanoma 10% | HCT-15 colon 13.4% | SNB-75 CNS 22.8% | SNB-19 CNS 18.6% | U251 CNS 14.7% | PC-3 prostate 30.1% | UACC-62 melanoma 25.3% | LOX IMVI melanoma 35.1% | SK-MEL-28 melanoma 52.4%

CN1CCN(c2ccc3c(c2)nc(NNC(=O)c2cnccn2)c2cccn23)CC1
inactive: DU-145 prostate 27.3% | K-562 leukemia 14.5% | MALME-3M melanoma 36.9% | MDA-MB-231 breast 34.1% | RXF 393 renal 48.6% | SF-268 CNS 25.9% | SF-295 CNS 10.4% | SF-539 CNS 15.2% | UACC-257 melanoma 46.6% | M14 melanoma 18.2% | HCT-15 colon 23.9% | HT29 colon 28.6% | SNB-75 CNS 66.7% | SNB-19 CNS 34.9% | U251 CNS 32.2% | PC-3 prostate 47.3% | SK-MEL-5 melanoma 31.2% | UACC-62 melanoma 12.9% | LOX IMVI melanoma 10.3% | SK-MEL-28 melanoma 24.8%

COc1ccccc1NC(=O)c1ccc(/C=C/C(=O)c2nccn2C)cc1
active: DU-145 prostate -88.2% | K-562 leukemia 2.11% | MALME-3M melanoma -19.9% | MDA-MB-231 breast -27% | RXF 393 renal -71.1% | SF-268 CNS -61.3% | SF-295 CNS -87.8% | SF-539 CNS -90.6% | UACC-257 melanoma -2.34% | M14 melanoma -61.2% | HCT-15 colon -30.3% | HT29 colon -52.6% | SNB-75 CNS -3.01% | SNB-19 CNS -84.3% | U251 CNS -74.6% | PC-3 prostate -49.4% | SK-MEL-5 melanoma -97.1% | UACC-62 melanoma -60.6% | LOX IMVI melanoma -82.5% | SK-MEL-28 melanoma -45.9%

COc1ccc(C2C(C#N)=C(N)Oc3c2sc2c(Br)cccc32)cc1 (stereo not given)
inactive: DU-145 prostate 21.4% | MALME-3M melanoma 37% | MDA-MB-231 breast 40.5% | SF-268 CNS 38.7% | SF-295 CNS 15.7% | UACC-257 melanoma 65.5% | HCT-15 colon 19.1% | SNB-75 CNS 11.3% | SNB-19 CNS 44.8% | U251 CNS 20.4% | PC-3 prostate 25.5% | SK-MEL-5 melanoma 29.3% | UACC-62 melanoma 10.6% | LOX IMVI melanoma 29.2% | SK-MEL-28 melanoma 59.5%
active: K-562 leukemia 9.39% | RXF 393 renal 4.42% | SF-539 CNS -12.4% | M14 melanoma 6.9% | HT29 colon 5%

COc1ccc(/C=C/C(=O)c2cc3c(N)c(C(=O)Nc4ccccc4C)sc3nc2C)cc1
inactive: DU-145 prostate 13% | K-562 leukemia 15.3% | MALME-3M melanoma 51.7% | MDA-MB-231 breast 15.5% | SF-268 CNS 32.3% | SF-295 CNS 14.2% | UACC-257 melanoma 64.8% | HCT-15 colon 15.2% | PC-3 prostate 25% | SK-MEL-5 melanoma 17.7% | UACC-62 melanoma 16.9% | LOX IMVI melanoma 18.7% | SK-MEL-28 melanoma 51.3%
active: RXF 393 renal -23.1% | SF-539 CNS -38.2% | M14 melanoma 3.29% | HT29 colon -27.6% | SNB-75 CNS -0.543% | SNB-19 CNS 6.45% | U251 CNS 9.39%

COc1cc2nc(Nc3cccc(F)c3)nc(Nc3cc(C)[nH]n3)c2cc1OC
active: DU-145 prostate -94.7% [20 µM] | K-562 leukemia -31.1% [20 µM] | MALME-3M melanoma -98.1% [20 µM] | MDA-MB-231 breast -98.6% [20 µM] | RXF 393 renal -88.7% [20 µM] | SF-268 CNS -69.9% [20 µM] | SF-295 CNS -92.1% [20 µM] | SF-539 CNS -100% [20 µM] | UACC-257 melanoma -62.4% [20 µM] | M14 melanoma -91.4% [20 µM] | HCT-15 colon -78.6% [20 µM] | HT29 colon -54.9% [20 µM] | SNB-75 CNS -97.5% [20 µM] | SNB-19 CNS -89.2% [20 µM] | U251 CNS -55.5% [20 µM] | PC-3 prostate -81% [20 µM] | SK-MEL-5 melanoma -90.1% [20 µM] | UACC-62 melanoma -95.7% [20 µM] | LOX IMVI melanoma -82.3% [20 µM] | SK-MEL-28 melanoma -99.3% [20 µM]

CN1CCN(C(=O)c2cc(-c3ccc4ncnc(N5CCc6cc(F)c(Cl)cc65)c4c3)cnc2N)CC1
active: DU-145 prostate 8.87% | MALME-3M melanoma -38.6% | RXF 393 renal -48.9% | SF-268 CNS 0.525% | SF-295 CNS 0.0297% | SF-539 CNS -24.3% | UACC-257 melanoma 6% | M14 melanoma 1.59% | HCT-15 colon 5.57% | SNB-75 CNS -35.3% | PC-3 prostate 1.89% | SK-MEL-5 melanoma -97.1% | UACC-62 melanoma -52.1% | LOX IMVI melanoma -41.4% | SK-MEL-28 melanoma -0.0571%
inactive: K-562 leukemia 11.1% | MDA-MB-231 breast 10.5% | HT29 colon 13.6% | SNB-19 CNS 13% | U251 CNS 15.4%

O=C(CSc1nc2ccc([N+](=O)[O-])cc2[nH]1)Nc1cccc([N+](=O)[O-])c1
inactive: DU-145 prostate 67% | K-562 leukemia 36.5% | MALME-3M melanoma 30.5% | MDA-MB-231 breast 73.7% | RXF 393 renal 60.5% | SF-268 CNS 64.6% | SF-295 CNS 43.8% | SF-539 CNS 66.6% | UACC-257 melanoma 42.7% | M14 melanoma 57.1% | HCT-15 colon 54.4% | HT29 colon 57.6% | SNB-75 CNS 49.5% | SNB-19 CNS 64.2% | U251 CNS 41.5% | PC-3 prostate 44.8% | SK-MEL-5 melanoma 19.7% | UACC-62 melanoma 21.1% | LOX IMVI melanoma 57.8% | SK-MEL-28 melanoma 55.7%
